Reference: ChEMBL document CHEMBL3988442, “University of Dundee, Small-Polar-MMV Screening Library” (2021)
For some assays here: Results with a measured potency or affinity are listed apart.

Columns and labels:
Set-up in all cases: scale not given: direction of the effect not stated beside the values
[1] = molecular target: Protein translocase subunit SecA (Escherichia coli (strain K12)) (UniProt P10408); experiment: Assay to Identify E. coli SecA ATPase Inhibitors; format: functional; details: 30 µM
[2] = molecular target: T1, Ubiquitin-activating enzyme e1, putative (Leishmania donovani (strain BPK282A1)) (UniProt E9BSI1); experiment: Leishmania donovani Ubiquitin Activating Enzyme (LdE1); format: functional; details: 30 µM
T1 sequence (whole entry): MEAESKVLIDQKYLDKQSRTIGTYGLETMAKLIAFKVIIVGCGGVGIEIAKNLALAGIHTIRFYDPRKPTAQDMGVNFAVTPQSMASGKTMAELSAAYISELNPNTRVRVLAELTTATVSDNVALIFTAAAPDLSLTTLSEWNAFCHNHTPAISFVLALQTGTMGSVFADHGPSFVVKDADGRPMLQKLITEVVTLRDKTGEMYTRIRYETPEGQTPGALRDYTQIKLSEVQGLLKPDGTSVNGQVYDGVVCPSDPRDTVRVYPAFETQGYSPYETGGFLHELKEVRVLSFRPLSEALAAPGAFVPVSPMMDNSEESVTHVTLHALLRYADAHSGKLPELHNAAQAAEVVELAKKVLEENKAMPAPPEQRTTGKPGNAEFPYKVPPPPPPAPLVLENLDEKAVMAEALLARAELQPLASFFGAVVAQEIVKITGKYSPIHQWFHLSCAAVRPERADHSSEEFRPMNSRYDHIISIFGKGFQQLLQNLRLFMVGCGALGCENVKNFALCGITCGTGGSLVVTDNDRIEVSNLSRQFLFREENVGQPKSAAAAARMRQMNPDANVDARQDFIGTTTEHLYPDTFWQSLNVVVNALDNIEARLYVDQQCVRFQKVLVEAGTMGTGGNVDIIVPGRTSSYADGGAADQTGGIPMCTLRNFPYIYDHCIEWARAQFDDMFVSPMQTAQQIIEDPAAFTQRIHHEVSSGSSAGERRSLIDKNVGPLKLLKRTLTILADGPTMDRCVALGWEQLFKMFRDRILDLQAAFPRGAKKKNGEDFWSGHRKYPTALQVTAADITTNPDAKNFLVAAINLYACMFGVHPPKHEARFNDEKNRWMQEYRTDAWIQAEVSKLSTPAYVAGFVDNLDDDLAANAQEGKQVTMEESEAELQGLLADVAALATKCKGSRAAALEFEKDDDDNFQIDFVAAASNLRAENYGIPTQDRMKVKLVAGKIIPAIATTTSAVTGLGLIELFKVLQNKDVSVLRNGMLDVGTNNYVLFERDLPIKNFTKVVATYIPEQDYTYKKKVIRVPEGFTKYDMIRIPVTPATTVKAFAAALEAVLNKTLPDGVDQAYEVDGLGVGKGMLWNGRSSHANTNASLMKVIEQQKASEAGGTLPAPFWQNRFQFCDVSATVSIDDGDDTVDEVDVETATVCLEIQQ

[3] = molecular target: AMP-activated protein kinase, AMPK (Homo sapiens) (UniProt P54646+O43741+P54619+Q9UGJ0+Q9Y478+Q13131+Q9UGI9); experiment: AMP-dependent Kinase enzyme assay. An in vitro enzyme assay that detects ADP turnover that is directly proportional to AMPK activity. This uses naive AMPK that is activated during the assay with MK-8722; format: functional; details: 30 µM
[4] = molecular target: Sialic acid-binding Ig-like lectin 9 (Homo sapiens) (UniProt Q9Y336); experiment: Hs-Siglec9 ALPHAscreen SOP 20170721; details: 10 µM
Trypanosoma cruzi = experiment: Trypanosoma cruzi phosphomannomutase and mannose-1-phosphate guanylyltransferase assay; format: functional; details: 10 µM
[5] = molecular target: T2, Arginase-2, mitochondrial (Homo sapiens) (UniProt P78540); experiment: in vitro enzyme assay to detect the production of urea directly proportional to the activity of Arginase II; format: functional; details: 33.3 µM; further: in the data most compounds retested in dose-response had high values
T2 sequence (whole entry): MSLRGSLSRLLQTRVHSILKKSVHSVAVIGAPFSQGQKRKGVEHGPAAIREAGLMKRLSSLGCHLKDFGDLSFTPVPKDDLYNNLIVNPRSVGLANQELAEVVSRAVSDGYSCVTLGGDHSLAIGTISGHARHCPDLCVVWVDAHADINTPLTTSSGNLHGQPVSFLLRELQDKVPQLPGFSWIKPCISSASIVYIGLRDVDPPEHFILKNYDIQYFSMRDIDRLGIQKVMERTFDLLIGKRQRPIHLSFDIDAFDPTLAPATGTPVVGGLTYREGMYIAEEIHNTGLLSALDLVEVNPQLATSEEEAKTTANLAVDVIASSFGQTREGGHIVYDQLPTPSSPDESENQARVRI

[6] = molecular target: T3, Proteasome subunit beta (Trypanosoma cruzi) (UniProt O96673); experiment: Trypanosoma cruzi proteasome chymotrypsin-like activity (TcProtChymo) assay.; further: in the data most compounds retested in dose-response had high values; format: functional; details: 9.37 µM
T3 sequence (whole entry): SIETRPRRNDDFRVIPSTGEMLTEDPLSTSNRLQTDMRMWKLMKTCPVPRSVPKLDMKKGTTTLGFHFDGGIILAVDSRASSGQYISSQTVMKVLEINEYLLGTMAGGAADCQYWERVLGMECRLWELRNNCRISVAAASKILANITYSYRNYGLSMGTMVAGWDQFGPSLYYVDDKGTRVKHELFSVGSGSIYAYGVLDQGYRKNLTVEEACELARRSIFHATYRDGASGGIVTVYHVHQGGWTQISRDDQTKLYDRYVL

Homo sapiens = species: Homo sapiens; experiment: To identify inhibition of the IFN signalling (Jak-Stat) pathway via expression of an eGFP reporter gene under the control of an IFN-stimulated response element (ISRE) containing MxA promoter.; format: functional; details: 30 µM
[7] = molecular target: T4, Tyrosyl-tRNA synthetase, putative (Trypanosoma cruzi (strain CL Brener)) (UniProt Q4DSP6); experiment: Trypanosoma cruzi tyrosyl tRNA synthetase (TcYRS) _High Tyrosine SOP; format: functional; details: 30 µM; further: in the data most compounds retested in dose-response had high values
T4 sequence (whole entry): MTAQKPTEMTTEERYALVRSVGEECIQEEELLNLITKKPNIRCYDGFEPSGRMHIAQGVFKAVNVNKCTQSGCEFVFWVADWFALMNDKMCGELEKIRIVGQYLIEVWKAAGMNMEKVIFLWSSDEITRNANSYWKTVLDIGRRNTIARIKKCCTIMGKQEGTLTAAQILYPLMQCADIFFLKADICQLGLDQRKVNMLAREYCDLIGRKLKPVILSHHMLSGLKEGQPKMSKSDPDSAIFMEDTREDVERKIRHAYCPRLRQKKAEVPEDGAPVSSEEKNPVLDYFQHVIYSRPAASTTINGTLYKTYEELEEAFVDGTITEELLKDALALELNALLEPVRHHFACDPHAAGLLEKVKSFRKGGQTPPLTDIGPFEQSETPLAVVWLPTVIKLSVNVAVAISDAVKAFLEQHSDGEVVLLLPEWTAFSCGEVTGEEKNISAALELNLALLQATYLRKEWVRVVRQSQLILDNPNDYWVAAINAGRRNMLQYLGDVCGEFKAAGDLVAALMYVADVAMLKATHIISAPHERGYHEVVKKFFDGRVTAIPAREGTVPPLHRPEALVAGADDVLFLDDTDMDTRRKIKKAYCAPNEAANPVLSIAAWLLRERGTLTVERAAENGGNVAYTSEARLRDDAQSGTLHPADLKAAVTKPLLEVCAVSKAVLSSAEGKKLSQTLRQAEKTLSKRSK

[8] = molecular target: T4, Tyrosyl-tRNA synthetase, putative (Trypanosoma cruzi (strain CL Brener)); experiment: Trypanosoma cruzi tyrosyl tRNA synthetase (TcYRS) SOP; format: functional; details: 30 µM
[9] = molecular target: Chromo domain-containing protein 1 (Saccharomyces cerevisiae (strain ATCC 204508 / S288c) (Baker's yeast)) (UniProt P32657); experiment: ScCHD-1 Enzyme Inhibition Assay; format: functional; details: 30 µM; further: in the data most compounds retested in dose-response had high values
Chromo domain-containing protein 1 (Saccharomyces cerevisiae (strain ATCC 204508 / S288c) (Baker's yeast)), sequence (P32657 whole entry, the tested form may be a part): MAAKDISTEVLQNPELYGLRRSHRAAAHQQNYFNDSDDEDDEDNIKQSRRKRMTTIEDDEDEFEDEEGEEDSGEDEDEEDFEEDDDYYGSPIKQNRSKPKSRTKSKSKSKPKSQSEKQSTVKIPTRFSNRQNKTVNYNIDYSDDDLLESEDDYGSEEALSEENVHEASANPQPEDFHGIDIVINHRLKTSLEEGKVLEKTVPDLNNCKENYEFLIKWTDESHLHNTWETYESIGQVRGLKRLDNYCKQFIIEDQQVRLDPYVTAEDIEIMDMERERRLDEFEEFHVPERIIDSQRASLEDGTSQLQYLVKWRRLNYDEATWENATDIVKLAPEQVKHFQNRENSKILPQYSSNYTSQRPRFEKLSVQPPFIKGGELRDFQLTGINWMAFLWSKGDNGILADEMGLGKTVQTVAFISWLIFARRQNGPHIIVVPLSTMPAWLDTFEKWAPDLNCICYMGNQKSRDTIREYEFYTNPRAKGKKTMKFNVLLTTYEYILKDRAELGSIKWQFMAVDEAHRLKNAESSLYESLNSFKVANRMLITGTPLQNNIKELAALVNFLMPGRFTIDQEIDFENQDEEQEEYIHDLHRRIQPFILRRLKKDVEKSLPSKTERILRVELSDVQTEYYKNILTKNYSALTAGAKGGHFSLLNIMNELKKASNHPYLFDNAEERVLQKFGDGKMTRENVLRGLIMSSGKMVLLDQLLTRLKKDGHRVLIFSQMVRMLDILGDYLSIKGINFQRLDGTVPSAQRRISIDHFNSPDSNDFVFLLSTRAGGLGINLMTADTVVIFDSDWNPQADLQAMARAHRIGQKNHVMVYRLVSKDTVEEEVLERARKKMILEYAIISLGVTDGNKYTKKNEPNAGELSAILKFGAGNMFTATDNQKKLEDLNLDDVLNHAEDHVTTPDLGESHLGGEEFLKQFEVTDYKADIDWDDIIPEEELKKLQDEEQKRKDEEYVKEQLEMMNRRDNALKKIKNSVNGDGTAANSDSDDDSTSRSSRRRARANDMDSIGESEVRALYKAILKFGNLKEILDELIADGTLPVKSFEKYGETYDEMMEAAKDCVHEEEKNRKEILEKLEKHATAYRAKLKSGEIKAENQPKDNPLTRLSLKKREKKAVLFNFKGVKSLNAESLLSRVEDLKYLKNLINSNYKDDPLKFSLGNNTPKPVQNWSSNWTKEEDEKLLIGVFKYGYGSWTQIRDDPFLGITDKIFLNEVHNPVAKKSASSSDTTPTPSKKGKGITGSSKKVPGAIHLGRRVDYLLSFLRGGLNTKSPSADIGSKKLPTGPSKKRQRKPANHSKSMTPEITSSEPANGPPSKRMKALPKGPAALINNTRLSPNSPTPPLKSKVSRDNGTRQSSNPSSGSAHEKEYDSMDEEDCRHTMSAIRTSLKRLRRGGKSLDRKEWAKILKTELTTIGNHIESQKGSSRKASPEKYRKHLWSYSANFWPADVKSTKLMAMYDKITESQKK

Sialic acid-binding Ig-like lectin 9 (Homo sapiens), sequence (Q9Y336 whole entry): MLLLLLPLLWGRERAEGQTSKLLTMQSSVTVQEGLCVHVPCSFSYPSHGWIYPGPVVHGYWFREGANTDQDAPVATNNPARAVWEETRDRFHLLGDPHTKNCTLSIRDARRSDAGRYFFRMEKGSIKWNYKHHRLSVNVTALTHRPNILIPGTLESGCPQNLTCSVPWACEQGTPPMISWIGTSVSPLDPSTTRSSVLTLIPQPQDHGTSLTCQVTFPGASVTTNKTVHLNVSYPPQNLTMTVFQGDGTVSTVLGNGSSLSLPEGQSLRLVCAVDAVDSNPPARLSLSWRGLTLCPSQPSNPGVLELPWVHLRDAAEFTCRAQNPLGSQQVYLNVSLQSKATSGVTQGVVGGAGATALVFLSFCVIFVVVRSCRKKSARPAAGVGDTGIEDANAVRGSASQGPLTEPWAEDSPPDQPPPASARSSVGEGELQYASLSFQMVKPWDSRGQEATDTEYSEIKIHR
Protein translocase subunit SecA (Escherichia coli (strain K12)), sequence (P10408 whole entry): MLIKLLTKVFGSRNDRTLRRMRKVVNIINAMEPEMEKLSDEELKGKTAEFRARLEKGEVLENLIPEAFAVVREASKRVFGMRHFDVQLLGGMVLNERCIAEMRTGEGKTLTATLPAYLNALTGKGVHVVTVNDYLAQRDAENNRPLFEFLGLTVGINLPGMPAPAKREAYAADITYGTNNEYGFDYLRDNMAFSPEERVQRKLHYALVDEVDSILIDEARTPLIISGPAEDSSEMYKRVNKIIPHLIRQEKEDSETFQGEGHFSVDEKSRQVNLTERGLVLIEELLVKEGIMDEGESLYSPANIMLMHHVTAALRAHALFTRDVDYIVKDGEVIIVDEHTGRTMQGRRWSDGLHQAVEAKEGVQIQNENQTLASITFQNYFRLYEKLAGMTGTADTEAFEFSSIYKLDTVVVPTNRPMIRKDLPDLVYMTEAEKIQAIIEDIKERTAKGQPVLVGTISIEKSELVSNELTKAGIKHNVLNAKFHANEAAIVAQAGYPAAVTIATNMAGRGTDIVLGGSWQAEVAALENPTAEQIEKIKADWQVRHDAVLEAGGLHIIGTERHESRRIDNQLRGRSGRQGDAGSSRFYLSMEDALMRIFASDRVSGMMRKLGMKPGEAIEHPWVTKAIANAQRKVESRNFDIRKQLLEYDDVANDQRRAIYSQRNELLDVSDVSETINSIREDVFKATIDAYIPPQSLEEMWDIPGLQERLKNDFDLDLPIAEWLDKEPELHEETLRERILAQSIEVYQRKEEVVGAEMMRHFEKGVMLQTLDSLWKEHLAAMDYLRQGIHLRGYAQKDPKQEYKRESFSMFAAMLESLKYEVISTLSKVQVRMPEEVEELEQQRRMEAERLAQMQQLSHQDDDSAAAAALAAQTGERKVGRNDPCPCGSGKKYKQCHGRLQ

| SMILES | Percent Effect [1] [%] | Percent Effect [2] [%] | Percent Effect [3] [%] | Percent Effect [4] [%] | Percent Effect (Trypanosoma cruzi) [%] | Percent Effect [5] [%] | Percent Effect [6] [%] | Percent Effect (Homo sapiens) [%] | Percent Effect [7] [%] | Percent Effect [8] [%] | Percent Effect [9] [%] |
| --- | --- | --- | --- | --- | --- | --- | --- | --- | --- | --- | --- |
| CCn1cnnc1CNC(=O)CCC(=O)c1ccc2c(c1)OCCO2 | -8.9 | 16.2 | -8.33 | 6.97 | 6.7 | -10 | 15.3 | 11.5 | 10.3 | 23.5 | -8.22 |
| CN(Cc1cnn(-c2ccccc2)n1)CC1CCCN1c1cccnn1 (configuration not stated) | -3.33 | -36.8 | 3.24 | 7.96 | 5.7 | 0.36 | -3.98 | 8.95 | 8.37 | 13.6 | 1.47 |
| CCn1ccnc1CN1CCCN(C(=O)c2sccc2C#N)CC1 | -2.7 | -2.53 | 1.18 | 1.09 | 0.472 | 1.52 | -4.01 | -12.1 | 6.4 | 8.86 | 0.721 |
| Cc1nc(O)c2nnn(C[C@H]3CCCN3C(=O)c3cccc(F)c3)c2n1 | -3.34 | -1.35 | 8.18 | 1.91 | -3.36 | -3.48 | -0.936 | 9.46 | 2.15 | 1.3 | 7.79 |
| Cc1ccsc1C(=O)N1C[C@@H]2CN(Cc3ccoc3)CCO[C@@H]2C1 | 1.09 | 18.9 | 1.36 | -11.6 | 5.18 | 9.87 | 12.7 | -6.4 | 6.49 | 15.4 | -1.54 |
| Cc1nn(C)c(C)c1C(C)NC(=O)Nc1cccnc1N1CCCC1 (configuration not stated) | -1.26 | 2.7 | -19.3 | 6.12 | -3.3 | 0 | 0.18 | 15 | -0.493 | 3.7 | -0.951 |
| CC(C)c1cc(NC(=O)c2ccc(C(=O)NC(C)(C)C)cc2)[nH]n1 | -6.52 | 23.4 | 112 | -4.38 | -3 | 0.712 | 0.169 | 53 | 6.8 | 24.4 | -4.07 |
| O=C(c1ccc(-n2ccnc2)nc1)N1CCCC(n2cccn2)C1 (configuration not stated) | -0.548 | 7.89 | -2.37 | 3.05 | -2.63 | 7.28 | -0.501 | 15.7 | 5.39 | 9.76 | 0.587 |
| O=C1[C@H]2CN(c3ncccn3)C[C@H]2CN1Cc1ccncc1 | -4.5 | -2.7 | 1.46 | -4.76 | -2.34 | -0.417 | 3.97 | -1.92 | 3.96 | -3.66 | -3.35 |
| CC(C)n1c(=O)nc2n1C(=O)N(c1ccc(F)cc1)C2 | -3.14 | 13.2 | 0.365 | 6.05 | 0.682 | -2.37 | 13.9 | -9.89 | 4.25 | 7.79 | -5.52 |
| Cc1cccc(-c2ccc(C(=O)NCCN(C)C3CC3)c(=O)[nH]2)c1 | -4.4 | 0 | -7.73 | -0.0788 | -4.43 | 4.41 | -0.721 | 19 | 0.493 | 6.17 | -1.94 |
| Cn1cc(CN2CCn3cc(CNC(=O)c4cccn4C)nc3C2)cn1 | -0.61 | 0 | 12.6 | 0.00498 | -0.394 | -0.699 | -4.32 | 3.52 | 4.25 | 6.41 | 5.91 |
| NCC(=O)N1CCCC(c2cncc(Nc3ncccn3)n2)C1 (configuration not stated) | -3.81 | 9.46 | 17.7 | 18 | -2.57 | -3.48 | 10.3 | 5.7 | 5.38 | 11.7 | 2.63 |
| Cc1cc(C)n(CC2CN(Cc3cccc(C(N)=O)c3)CCO2)n1 (configuration not stated) | -2.43 | 16.2 | 8.27 | -0.119 | 4.69 | 8.75 | 20.7 | 18.8 | 7.92 | 20.7 | 97.6 |
| Cc1cnn(CC2CCCN2Cc2nnc(Cc3ccccc3)o2)c1 (configuration not stated) | -4.98 | 10.8 | -8.22 | -3.85 | -9.15 | 6.81 | 3.96 | 19.9 | 4.43 | 3.7 | -4.25 |
| Fc1cccc(-c2nc(CN3CCOC(Cn4cncn4)C3)co2)c1 (configuration not stated) | -1.25 | 0 | 1.03 | 1.46 | 8.97 | -1.14 | 4.67 | -3.37 | 0.493 | 3.8 | -3.88 |
| Cc1ccc(CNCCOc2ccc(S(C)(=O)=O)cc2)cc1 | -7.67 | -5.48 | 4.35 | -1.11 | -2.18 | -0.798 | -3.68 | 9.56 | 4.17 | -1.24 | 3.43 |
| O=C(NCC1CC1)N1CCN(Cc2ccc3c(c2)OCCO3)CC1 | -2.95 | 5.26 | 1.09 | 12.6 | 3.08 | 1.08 | 4.99 | 20 | 3.45 | 13.6 | 0.382 |
| Cc1ccc(C(=O)Nc2cn[nH]c2)cn1 | 0.472 | 13.2 | 9.28 | 0.161 | -1.13 | -3.45 | 8.69 | 6.9 | 1.47 | 19.5 | -10.8 |
| c1cncc(C2COC3(CCN(CC4CC4)CC3)C2)c1 (configuration not stated) | -5.88 | 5.41 | 0.748 | -4.23 | -1.17 | 4.58 | 12.9 | -13.5 | 8.91 | 1.22 | -3.69 |
| COc1ccc(C2=CCN(C(=O)CN(C)Cc3ccoc3)CC2)cc1 | -6.75 | 7.59 | -2.65 | 5.81 | 11.6 | -5.32 | 10.4 | 28.5 | 8.37 | 21.5 | -11.7 |
| Cc1oc(C)c(C(=O)NCc2ccccc2S(=O)(=O)N(C)C)c1C | -1.39 | 10.5 | 8.5 | 1.67 | -3.01 | -3.83 | 8.19 | 2.68 | 1.47 | 7.32 | -5.82 |
